According to paper PMC7862700, “An all-to-all approach to the identification of sequence-specific readers for epigenetic DNA modifications on cytosine”:

What was measured:
Assay in all cases: DAPPL (digital affinity profiling via proximity ligation, sequencing); 10 mM Tris-HCl pH 7.5, 50 mM NaCl, 1 mM DTT, 4% glycerol, room temperature, 30 min; GST-TFs on glutathione beads, 16-mer random dsDNA library, 0.1% formaldehyde crosslink after washing; high values mean tight binding
FLI1 = biological target: T1, FLI1 (Homo sapiens, UniProt Q01543 1-452); conditions: protein: recombinant; tags: N-terminal GST; dsDNA, one strand shown
T1 sequence: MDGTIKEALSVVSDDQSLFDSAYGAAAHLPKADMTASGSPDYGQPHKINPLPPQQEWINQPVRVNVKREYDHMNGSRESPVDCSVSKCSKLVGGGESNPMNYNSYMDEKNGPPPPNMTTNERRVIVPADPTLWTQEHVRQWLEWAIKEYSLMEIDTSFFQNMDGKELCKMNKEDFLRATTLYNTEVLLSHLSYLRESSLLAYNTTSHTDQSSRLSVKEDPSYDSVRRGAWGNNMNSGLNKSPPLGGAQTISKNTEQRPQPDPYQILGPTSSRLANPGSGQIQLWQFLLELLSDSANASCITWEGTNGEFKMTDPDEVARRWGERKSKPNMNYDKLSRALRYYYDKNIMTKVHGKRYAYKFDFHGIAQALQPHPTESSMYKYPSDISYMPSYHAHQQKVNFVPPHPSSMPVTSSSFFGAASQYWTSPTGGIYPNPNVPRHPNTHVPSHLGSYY
Outline: (§1)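 In yeast, human transcription factors were expressed with a GST fusion, then pulled down on glutathione beads and given DNA barcodes. Pooled with a tag-only sample, they were exposed to 200 nmole of a 16-mer random double-stranded DNA library (Tris/NaCl/DTT/glycerol buffer, room temperature, 30 min), washed, crosslinked with 0.1% formaldehyde, proximity-ligated using BsaI/T4 ligase for 1 h at 37 °C, PCR-amplified and read on an Illumina NextSeq500. Each hexamer's frequency of reads for a factor, divided by the matching frequency for the tag-only sample, gives the binding signal.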

ELK1 = biological target: T2, ELK1 (Homo sapiens, UniProt P19419 1-428); conditions: protein: recombinant; tags: N-terminal GST; dsDNA, one strand shown
T2 sequence: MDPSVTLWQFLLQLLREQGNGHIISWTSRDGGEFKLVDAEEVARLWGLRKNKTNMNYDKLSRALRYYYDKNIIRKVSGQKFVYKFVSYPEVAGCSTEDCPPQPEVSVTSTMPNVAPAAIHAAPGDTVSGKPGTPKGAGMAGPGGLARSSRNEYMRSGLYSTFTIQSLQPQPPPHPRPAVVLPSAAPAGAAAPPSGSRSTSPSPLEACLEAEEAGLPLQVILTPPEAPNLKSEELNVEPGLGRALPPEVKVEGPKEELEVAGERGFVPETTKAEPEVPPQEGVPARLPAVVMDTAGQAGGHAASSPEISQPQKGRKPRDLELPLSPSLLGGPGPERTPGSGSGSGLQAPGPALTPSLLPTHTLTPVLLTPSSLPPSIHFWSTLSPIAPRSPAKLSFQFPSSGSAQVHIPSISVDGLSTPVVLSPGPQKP
Outline: as §1

GABPA = biological target: T3, GABPA (Homo sapiens, UniProt Q06546 1-454); conditions: protein: recombinant; tags: N-terminal GST; dsDNA, one strand shown
T3 sequence: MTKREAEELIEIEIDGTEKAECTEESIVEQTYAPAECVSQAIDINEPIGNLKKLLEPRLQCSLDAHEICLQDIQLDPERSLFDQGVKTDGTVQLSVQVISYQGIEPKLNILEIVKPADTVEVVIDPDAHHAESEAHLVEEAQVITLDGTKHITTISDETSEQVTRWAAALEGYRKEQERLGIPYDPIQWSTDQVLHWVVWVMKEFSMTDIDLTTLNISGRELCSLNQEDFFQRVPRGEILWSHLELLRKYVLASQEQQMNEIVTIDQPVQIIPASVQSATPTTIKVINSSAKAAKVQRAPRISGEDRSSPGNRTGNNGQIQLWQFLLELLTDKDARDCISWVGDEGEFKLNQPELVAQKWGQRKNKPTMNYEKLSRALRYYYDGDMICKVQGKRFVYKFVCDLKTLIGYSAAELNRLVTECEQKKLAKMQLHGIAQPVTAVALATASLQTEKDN
Outline: as §1

ERG = biological target: T4, ERG (Homo sapiens, UniProt P11308 1-479); conditions: protein: recombinant; tags: N-terminal GST; dsDNA, one strand shown
T4 sequence: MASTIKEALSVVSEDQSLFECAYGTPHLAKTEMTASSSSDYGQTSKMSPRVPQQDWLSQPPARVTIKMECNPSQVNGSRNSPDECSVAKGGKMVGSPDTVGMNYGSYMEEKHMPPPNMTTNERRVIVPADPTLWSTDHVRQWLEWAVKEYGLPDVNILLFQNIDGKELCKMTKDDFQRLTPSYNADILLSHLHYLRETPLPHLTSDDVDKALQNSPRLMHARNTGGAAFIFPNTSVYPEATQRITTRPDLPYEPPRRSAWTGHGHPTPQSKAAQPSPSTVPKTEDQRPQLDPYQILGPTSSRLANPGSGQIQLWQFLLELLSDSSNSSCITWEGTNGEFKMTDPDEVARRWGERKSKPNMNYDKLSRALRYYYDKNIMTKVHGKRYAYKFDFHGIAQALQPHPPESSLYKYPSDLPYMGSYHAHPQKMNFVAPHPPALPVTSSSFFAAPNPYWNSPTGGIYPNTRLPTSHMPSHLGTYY
Outline: as §1

ELF1 = ELF1 (Homo sapiens, UniProt P32519 1-619); conditions: protein: recombinant; tags: N-terminal GST; dsDNA, one strand shown
Outline: as §1

EHF = biological target: T5, EHF (Homo sapiens, UniProt Q9NZC4 1-300); conditions: protein: recombinant; tags: N-terminal GST; dsDNA, one strand shown
T5 sequence: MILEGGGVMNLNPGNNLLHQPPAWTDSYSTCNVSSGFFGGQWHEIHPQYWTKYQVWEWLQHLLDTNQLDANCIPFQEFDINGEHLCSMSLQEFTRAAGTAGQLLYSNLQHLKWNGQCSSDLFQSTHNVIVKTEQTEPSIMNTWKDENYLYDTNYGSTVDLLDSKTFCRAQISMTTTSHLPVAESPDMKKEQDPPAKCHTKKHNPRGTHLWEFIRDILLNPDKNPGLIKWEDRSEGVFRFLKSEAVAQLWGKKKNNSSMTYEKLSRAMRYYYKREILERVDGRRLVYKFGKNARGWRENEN
Outline: as §1

SPI1 = SPI1 (Homo sapiens, UniProt P17947 1-270); conditions: protein: recombinant; tags: N-terminal GST; dsDNA, one strand shown
Outline: as §1

SPIB = SPIB (Homo sapiens, UniProt Q01892 1-262); conditions: protein: recombinant; tags: N-terminal GST; dsDNA, one strand shown
Outline: as §1

ELK3 = biological target: T6, ELK3 (Homo sapiens, UniProt P41970 1-407); conditions: protein: recombinant; tags: N-terminal GST; dsDNA, one strand shown
T6 sequence: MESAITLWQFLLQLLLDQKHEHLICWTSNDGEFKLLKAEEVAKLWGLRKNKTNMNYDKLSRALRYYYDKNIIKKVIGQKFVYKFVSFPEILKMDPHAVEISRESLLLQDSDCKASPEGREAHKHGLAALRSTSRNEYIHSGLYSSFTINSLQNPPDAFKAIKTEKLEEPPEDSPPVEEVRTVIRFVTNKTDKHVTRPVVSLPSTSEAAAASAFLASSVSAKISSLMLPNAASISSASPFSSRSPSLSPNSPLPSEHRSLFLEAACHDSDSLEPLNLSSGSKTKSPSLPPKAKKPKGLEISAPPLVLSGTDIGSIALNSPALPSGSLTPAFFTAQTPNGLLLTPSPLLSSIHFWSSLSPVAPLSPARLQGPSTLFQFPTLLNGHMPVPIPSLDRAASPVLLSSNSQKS
Outline: as §1

FEV = biological target: T7, FEV (Homo sapiens, UniProt Q99581 1-238); conditions: protein: recombinant; tags: N-terminal GST; dsDNA, one strand shown
T7 sequence: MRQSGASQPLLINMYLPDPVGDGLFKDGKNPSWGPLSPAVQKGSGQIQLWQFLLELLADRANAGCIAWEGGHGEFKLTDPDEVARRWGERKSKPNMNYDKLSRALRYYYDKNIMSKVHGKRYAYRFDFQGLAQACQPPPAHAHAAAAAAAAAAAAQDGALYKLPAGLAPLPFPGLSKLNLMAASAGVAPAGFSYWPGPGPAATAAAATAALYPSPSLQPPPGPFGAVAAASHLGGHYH
Outline: as §1

ETV5 = ETV5 (Homo sapiens, UniProt P41161 1-510); conditions: protein: recombinant; tags: N-terminal GST; dsDNA, one strand shown
Outline: as §1

HSF1 = HSF1 (Homo sapiens, UniProt Q00613 1-529); conditions: protein: recombinant; tags: N-terminal GST; chain copies: 3; dsDNA, one strand shown
Outline: as §1

SPIC = biological target: T8, SPIC (Homo sapiens, UniProt Q8N5J4 1-248); conditions: protein: recombinant; tags: N-terminal GST; dsDNA, one strand shown
T8 sequence: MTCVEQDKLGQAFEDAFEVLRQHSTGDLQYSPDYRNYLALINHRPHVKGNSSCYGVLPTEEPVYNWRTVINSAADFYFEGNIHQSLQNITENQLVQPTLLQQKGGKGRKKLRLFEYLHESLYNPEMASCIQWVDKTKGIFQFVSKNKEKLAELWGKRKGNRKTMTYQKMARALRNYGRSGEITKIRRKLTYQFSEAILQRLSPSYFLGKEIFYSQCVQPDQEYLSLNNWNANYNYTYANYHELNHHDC
Outline: as §1

ELF4 = ELF4 (Homo sapiens, UniProt Q99607 1-663); conditions: protein: recombinant; tags: N-terminal GST; dsDNA, one strand shown
Outline: as §1

ELK4 = biological target: T9, ELK4 (Homo sapiens, UniProt P28324-2 1-405); conditions: protein: recombinant; tags: N-terminal GST; dsDNA, one strand shown
T9 sequence: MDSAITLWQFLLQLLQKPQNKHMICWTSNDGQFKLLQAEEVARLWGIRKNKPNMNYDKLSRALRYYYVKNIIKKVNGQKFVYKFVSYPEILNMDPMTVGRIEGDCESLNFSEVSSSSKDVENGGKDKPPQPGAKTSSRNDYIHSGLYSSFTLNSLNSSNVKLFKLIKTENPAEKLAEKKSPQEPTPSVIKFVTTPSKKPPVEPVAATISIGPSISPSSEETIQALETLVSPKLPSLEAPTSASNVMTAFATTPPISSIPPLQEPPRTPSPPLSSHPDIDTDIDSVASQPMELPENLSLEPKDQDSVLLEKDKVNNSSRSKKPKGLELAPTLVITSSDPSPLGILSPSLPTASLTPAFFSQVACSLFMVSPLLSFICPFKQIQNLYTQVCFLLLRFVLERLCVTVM
Outline: as §1

ETV2 = biological target: T10, ETV2 (Homo sapiens, UniProt O00321 1-342); conditions: protein: recombinant; tags: N-terminal GST; dsDNA, one strand shown
T10 sequence: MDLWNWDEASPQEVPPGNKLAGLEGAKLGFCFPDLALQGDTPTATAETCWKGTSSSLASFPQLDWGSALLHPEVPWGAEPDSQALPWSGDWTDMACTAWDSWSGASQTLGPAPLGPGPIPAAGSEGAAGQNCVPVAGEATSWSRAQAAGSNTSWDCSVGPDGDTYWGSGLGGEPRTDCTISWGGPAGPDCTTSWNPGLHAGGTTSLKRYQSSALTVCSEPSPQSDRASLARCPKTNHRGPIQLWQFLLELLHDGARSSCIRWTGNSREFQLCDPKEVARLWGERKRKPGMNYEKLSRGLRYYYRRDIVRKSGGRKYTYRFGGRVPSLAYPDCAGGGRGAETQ
Outline: as §1

ELF3 = biological target: T11, ELF3 (Homo sapiens, UniProt P78545 1-371); conditions: protein: recombinant; tags: N-terminal GST; dsDNA, one strand shown
T11 sequence: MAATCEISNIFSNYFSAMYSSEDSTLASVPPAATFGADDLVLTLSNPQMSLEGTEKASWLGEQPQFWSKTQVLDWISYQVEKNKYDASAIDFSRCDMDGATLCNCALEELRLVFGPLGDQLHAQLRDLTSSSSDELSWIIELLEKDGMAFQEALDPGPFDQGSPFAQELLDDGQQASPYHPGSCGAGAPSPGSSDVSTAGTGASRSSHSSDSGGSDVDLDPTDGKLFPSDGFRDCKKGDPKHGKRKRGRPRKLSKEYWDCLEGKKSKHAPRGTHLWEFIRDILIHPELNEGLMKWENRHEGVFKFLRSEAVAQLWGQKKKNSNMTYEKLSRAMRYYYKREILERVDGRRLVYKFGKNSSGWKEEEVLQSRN
Outline: as §1

CRX = CRX (Homo sapiens, UniProt O43186 1-299); conditions: protein: recombinant; tags: N-terminal GST; dsDNA, one strand shown
Outline: as §1

ETV1 = ETV1 (Homo sapiens, UniProt P50549 1-477); conditions: protein: recombinant; tags: N-terminal GST; dsDNA, one strand shown
Outline: as §1

Sequence of SPIB (Q01892 whole entry): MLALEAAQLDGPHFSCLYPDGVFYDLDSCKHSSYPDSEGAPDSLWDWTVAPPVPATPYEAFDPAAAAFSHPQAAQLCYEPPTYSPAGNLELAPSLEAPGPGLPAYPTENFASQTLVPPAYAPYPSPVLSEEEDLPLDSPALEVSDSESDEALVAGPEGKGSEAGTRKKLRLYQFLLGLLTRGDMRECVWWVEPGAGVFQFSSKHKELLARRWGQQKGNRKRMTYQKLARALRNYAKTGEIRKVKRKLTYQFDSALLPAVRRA
Sequence of CRX (O43186 whole entry): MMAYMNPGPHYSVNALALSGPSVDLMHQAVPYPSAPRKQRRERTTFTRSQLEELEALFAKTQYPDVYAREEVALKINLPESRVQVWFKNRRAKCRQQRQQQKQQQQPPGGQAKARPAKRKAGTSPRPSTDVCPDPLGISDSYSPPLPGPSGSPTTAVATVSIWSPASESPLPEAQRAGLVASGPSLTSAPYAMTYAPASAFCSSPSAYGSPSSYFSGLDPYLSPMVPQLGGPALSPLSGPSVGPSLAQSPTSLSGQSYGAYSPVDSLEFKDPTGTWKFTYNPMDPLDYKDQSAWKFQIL
Sequence of ELF4 (Q99607 whole entry): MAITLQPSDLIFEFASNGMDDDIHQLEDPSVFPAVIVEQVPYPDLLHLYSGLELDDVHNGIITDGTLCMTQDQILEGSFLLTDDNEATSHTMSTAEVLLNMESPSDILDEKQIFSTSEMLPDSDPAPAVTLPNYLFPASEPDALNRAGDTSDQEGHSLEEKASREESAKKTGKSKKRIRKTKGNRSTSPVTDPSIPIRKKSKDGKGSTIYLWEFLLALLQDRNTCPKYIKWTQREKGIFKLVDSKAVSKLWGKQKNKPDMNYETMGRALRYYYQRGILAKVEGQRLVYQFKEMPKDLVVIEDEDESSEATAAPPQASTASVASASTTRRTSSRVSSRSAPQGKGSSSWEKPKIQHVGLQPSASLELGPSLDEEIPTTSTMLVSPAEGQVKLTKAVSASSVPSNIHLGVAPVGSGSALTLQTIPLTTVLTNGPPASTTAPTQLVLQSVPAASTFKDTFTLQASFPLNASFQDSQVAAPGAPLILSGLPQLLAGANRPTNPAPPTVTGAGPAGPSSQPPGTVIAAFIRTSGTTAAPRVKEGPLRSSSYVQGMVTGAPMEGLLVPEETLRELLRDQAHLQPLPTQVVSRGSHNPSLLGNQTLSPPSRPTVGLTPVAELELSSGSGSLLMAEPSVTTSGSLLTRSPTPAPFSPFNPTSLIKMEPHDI
Sequence of ETV1 (P50549 whole entry): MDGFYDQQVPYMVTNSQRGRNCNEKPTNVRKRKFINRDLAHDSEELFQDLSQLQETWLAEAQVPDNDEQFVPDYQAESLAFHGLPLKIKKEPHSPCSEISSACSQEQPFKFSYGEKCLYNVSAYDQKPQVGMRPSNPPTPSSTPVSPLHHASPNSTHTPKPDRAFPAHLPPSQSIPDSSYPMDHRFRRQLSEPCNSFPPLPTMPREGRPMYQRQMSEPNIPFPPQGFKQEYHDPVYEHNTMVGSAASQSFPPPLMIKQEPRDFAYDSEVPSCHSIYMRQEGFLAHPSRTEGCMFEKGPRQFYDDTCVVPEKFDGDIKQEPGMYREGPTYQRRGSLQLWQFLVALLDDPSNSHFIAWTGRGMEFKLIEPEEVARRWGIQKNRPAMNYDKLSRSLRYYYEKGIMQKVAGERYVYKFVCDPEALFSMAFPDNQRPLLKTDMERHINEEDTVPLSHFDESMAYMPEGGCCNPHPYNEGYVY
Sequence of ETV5 (P41161 whole entry): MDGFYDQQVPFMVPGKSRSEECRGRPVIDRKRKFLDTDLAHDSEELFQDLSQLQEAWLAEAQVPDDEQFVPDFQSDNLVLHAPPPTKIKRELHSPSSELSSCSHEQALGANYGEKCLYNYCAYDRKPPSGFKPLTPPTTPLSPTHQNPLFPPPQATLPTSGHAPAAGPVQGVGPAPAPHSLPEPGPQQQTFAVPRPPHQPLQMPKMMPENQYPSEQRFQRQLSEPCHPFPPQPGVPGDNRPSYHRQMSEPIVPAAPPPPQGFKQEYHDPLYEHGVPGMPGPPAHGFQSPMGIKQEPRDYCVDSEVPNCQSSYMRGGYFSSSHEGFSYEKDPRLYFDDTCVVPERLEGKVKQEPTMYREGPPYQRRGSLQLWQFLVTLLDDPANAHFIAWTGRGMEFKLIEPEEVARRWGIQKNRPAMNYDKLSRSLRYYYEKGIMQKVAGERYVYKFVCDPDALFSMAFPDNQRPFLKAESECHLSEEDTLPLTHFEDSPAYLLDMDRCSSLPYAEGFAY
Sequence of HSF1 (Q00613 whole entry): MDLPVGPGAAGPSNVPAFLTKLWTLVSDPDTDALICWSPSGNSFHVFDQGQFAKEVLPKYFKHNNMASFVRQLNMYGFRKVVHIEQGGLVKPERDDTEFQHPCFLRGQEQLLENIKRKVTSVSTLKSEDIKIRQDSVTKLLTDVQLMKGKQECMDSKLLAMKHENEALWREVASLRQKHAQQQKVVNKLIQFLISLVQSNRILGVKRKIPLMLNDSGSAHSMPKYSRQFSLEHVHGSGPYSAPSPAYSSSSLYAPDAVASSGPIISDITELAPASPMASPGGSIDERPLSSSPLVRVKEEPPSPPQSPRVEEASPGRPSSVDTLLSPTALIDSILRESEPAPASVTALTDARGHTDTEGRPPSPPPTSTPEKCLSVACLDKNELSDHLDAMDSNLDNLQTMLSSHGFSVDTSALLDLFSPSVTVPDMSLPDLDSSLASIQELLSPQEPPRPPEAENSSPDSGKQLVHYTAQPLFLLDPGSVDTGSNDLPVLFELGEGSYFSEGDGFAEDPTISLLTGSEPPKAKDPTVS
Sequence of ELF1 (P32519 whole entry): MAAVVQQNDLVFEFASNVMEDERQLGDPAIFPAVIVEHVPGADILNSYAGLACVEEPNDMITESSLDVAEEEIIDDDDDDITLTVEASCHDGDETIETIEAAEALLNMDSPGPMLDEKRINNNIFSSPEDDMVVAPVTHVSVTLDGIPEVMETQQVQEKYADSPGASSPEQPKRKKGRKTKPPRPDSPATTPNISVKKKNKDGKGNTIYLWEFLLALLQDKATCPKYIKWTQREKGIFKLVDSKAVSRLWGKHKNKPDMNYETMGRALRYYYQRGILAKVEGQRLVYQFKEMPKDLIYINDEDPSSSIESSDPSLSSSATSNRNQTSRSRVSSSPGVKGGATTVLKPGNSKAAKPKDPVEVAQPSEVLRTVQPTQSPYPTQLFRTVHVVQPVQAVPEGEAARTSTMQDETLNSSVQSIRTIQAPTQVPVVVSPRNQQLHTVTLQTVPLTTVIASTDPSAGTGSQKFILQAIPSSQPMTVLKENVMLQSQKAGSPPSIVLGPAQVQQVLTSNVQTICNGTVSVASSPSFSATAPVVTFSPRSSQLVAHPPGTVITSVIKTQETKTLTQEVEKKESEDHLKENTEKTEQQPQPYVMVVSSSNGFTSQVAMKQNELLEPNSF

## TACTAC
FLI1
  binding signal: 1.29 fold enrichment (6-mer frequency, TF over GST control)
ELK1
  binding signal: 1.35 fold enrichment (6-mer frequency, TF over GST control)
GABPA
  binding signal: 1.31 fold enrichment (6-mer frequency, TF over GST control)
ERG
  binding signal: 1.24 fold enrichment (6-mer frequency, TF over GST control)
ELF1
  binding signal: 1.39 fold enrichment (6-mer frequency, TF over GST control)
EHF
  binding signal: 1.36 fold enrichment (6-mer frequency, TF over GST control)
SPI1
  binding signal: 1.2 fold enrichment (6-mer frequency, TF over GST control)
SPIB
  binding signal: 1.41 fold enrichment (6-mer frequency, TF over GST control)
ELK3
  binding signal: 1.2 fold enrichment (6-mer frequency, TF over GST control)
FEV
  binding signal: 1.35 fold enrichment (6-mer frequency, TF over GST control)
ETV5
  binding signal: 1.33 fold enrichment (6-mer frequency, TF over GST control)
HSF1
  binding signal: 1.17 fold enrichment (6-mer frequency, TF over GST control)
SPIC
  binding signal: 1.26 fold enrichment (6-mer frequency, TF over GST control)
ELF4
  binding signal: 1.36 fold enrichment (6-mer frequency, TF over GST control)
ELK4
  binding signal: 1.19 fold enrichment (6-mer frequency, TF over GST control)
ETV2
  binding signal: 1.38 fold enrichment (6-mer frequency, TF over GST control)
ELF3
  binding signal: 1.08 fold enrichment (6-mer frequency, TF over GST control)
CRX
  binding signal: 1.13 fold enrichment (6-mer frequency, TF over GST control)
ETV1
  binding signal: 1.24 fold enrichment (6-mer frequency, TF over GST control)
